# The campaign covered roughly 1,100 compounds. About 350 (32%) were called active. These entries were drawn from the full list. Results with a measured potency or affinity are listed apart. A number with no mark means an inactive call. The rule behind the calls is not given here.
# Test: CEM21 lymphoblast cell cytotoxicity, dose response, cytotoxicity control for viral fusion inhibitor project, CellTiter-Glo luminescence, cherry-picked (AID 652042)
# Settings: CEM21 cells viability, CellTiter-Glo ATP luminescence, 24 h; series mostly up to 35 µM; activity change, negative = cytotoxicity: at the top concentration
row,SMILES,"activity change, negative = cytotoxicity"
1,COc1ccc(C(C)=O)cc1CC1(C)C(=O)Nc2ccc(-c3ccccc3OC)cc21 (stereo not drawn),-12.9%
2,COc1cc(OCC(=O)NC(C)C)cc2c1C(=O)O[C@@H](C)CCCC(=O)CCCCC2,-0.878%
3,CSc1cccc(N2CC(C(=O)Nc3cccc(S(=O)(=O)N4CCCC4)c3)CC2=O)c1 (stereo not drawn),-10.7%
4,CSc1ccc(CN(C)C(=O)c2cccc(S(=O)(=O)N3CCN(Cc4ccccc4)CC3)c2)cc1,-22.7%
5,COc1cc(NC2c3ccccc3C(=O)N2Cc2ccc3c(c2)OCO3)cc(OC)c1OC (stereo not drawn),-12.5%
6,O=C(NC12CC3CC(CC(C3)C1)C2)OCCNC1CCCCC1,-10.5%
7,O=C1CCCC2=C1C(c1cccs1)Nc1ccccc1N2 (stereo not drawn),6.75%
8,CC[C@]1(C(=O)OC)[C@H]2C(=O)N(Cc3ccccc3)C(=O)[C@H]2[C@H]2CN=C(SCc3ccc(C#N)cc3)N21,-9.41%
9,CCOc1ccc(NS(=O)(=O)c2ccc(C(=O)N(C)CCc3ccc(OC)c(OC)c3)cc2)cc1,-5.56%
10,CC(C)C[C@@H](CN(C)N=O)N(C[C@H](Cc1ccccc1)N(CCc1ccccc1)N=O)N=O,-17.2%
11,CCc1nc2ccc(C(=O)N3CCN(C(=O)c4ccco4)CC3)cn2c1N(C)Cc1ccc(OC)cc1,3.73%
12,C[C@@]12C(=O)N(Cc3ccccc3)CC(=O)N1[C@H]1c3ccccc3OC[C@@H]1[C@@H]2c1ccccc1,-13.4%
13,O=S1(=O)c2c(cccc2N2CCCCC2)O[C@H](COCc2ccccc2)CN1C1CC1,-27.1%
14,COc1ccc(CCNC(=O)C2CCCN(Cc3nc(-c4cccc(Cl)c4)oc3C)C2)cc1OC (stereo not drawn),-21.6%
15,Cc1oc(-c2ccc(Cl)cc2)nc1CN1CCCC(C(=O)NCc2cccnc2)C1 (stereo not drawn),-12%
16,Nc1cc(-c2ccccc2)nn1S(=O)(=O)c1ccc(F)cc1,-10.4%
17,c1cnc2ccc(C(c3nnnn3C3CCCCC3)N3CCCCC3)cc2c1 (stereo not drawn),-0.125%
18,C=CCNc1ncnc2ccc(Br)cc12,-12%
19,c1ccc(CNc2ncnc3ccccc23)cc1,-9.36%
20,CCN(C[C@H]1N[C@@](C)(C(=O)OC)[C@H]2C(=O)N(Cc3ccccc3)C(=O)[C@@H]12)S(=O)(=O)c1ccc(C(C)(C)C)cc1,-18.3%
21,CC1(Cc2ccc(Cl)cc2)C(=O)Nc2ccc(-c3cccnc3)cc21 (stereo not drawn),-18.7%
22,O=C(CNc1ccc(F)cc1)c1ccccc1,-10.5%

row,SMILES,"activity change, negative = cytotoxicity"
1,O=C(CCCCn1c(=O)[nH]c2ccccc2c1=O)N1CCN(c2cccc(C(F)(F)F)c2)CC1,-23%
2,COc1cccc(Cl)c1NC(=O)N1CCc2c([nH]c3ccccc23)C1C(F)(F)F (stereo not drawn),-26.7%
3,COc1ccc(N2CCN(C(=O)C3CCC(Cn4c(=S)[nH]c5ccccc5c4=O)CC3)CC2)cc1 (stereo not drawn),-1.8%
4,CC(C)CCSc1nc(N)c(C#N)cc1C#N,-12.2%
5,COc1ccc(CNc2ncnc3ccccc23)cc1,-6.27%
6,COC(=O)C1(C(=O)OC)C[C@H](c2ccc(OC)cc2)N(Cc2ccccc2OC)[C@@H]1c1cccs1,inactive
7,CC(C)(C)c1ccc(C(=O)Nc2ccc(CC(=O)O)cc2)o1,6.68% [at 16 µM]
8,Cc1nn(C)c(C)c1CN(C)S(=O)(=O)c1ccc2ccccc2c1,-10.7%
9,CS(=O)(=O)N(Cc1ccc(Cl)cc1)c1ccc(C(=O)NCCC2=CCCCC2)cc1,-5.94%
10,Cc1ccc2c(c1)c1c3n2CCN(CC(N)=O)C3CCC1 (stereo not drawn),-3.1%
11,CO[C@H]1CN(C)C(=O)c2cc(NS(=O)(=O)c3ccc(Cl)cc3)ccc2OC[C@@H](C)N(C)C[C@@H]1C,3.29%
12,Cc1cc2ncn(S(=O)(=O)N3CCCCC3)c2cc1C,-4.91%
13,CC(=O)Nc1sc2c(c1C(c1ccc(F)cc1)N1CCOCC1)CCCC2 (stereo not drawn),-20.5%
14,CC(C)(C)c1ccc(C(=O)N2CCCCCC2=O)cc1,0.857%
15,CN(C[C@@H](CC1CCCCC1)N(C[C@H](Cc1ccccc1)N(CCc1ccccc1)N=O)N=O)N=O,-12.5%
16,CC[C@]1(C(=O)OC)[C@H]2C(=O)N(Cc3ccccc3)C(=O)[C@H]2[C@H]2CN=C(SCC3CC3)N21,-6.36%
17,CO[C@@H]1CN(C)C(=O)c2ccc(NC(C)=O)cc2OC[C@@H](C)N(Cc2cncnc2)C[C@@H]1C,1.19%
18,COc1ccc(-c2cn3c(C)c(C(=O)Nc4cccc(NC(C)=O)c4)sc3n2)cc1,1.6% [at 16 µM]
19,O=C(N/N=C/c1ccc(-n2ccnc2)cc1)c1cccs1,-9.81%
20,Cc1ccc(-n2nnnc2-c2cnn(-c3ccc(F)cc3)c2C(F)(F)F)cc1,-12.1%
21,CCc1ccc([C@H]2[C@@H]3C(=O)C[C@@H]4C(=O)N(C5CCCCC5)C(=O)[C@@H]4[C@@H]3CN2S(=O)(=O)c2ccc(C)cc2)cc1,-1.79%
22,COc1ccc(OC2C(=O)N(Cc3ccc4c(c3)OCO4)C2c2cccs2)cc1 (stereo not drawn),-12%

row,SMILES,"activity change, negative = cytotoxicity"
1,COC(=O)[C@H](Cc1ccccc1)NC(=O)Cn1cnc(C(=O)Nc2ccc(C)c(C)c2)n1,2.54%
2,O=S(=O)(c1ccccc1Cl)N1CCCC1c1nc(-c2ccc(Cl)cc2)no1 (stereo not drawn),-8.34%
3,CCNC(=O)C[C@@H]1CC[C@@H]2[C@H](COC[C@@H](O)CN2C(=O)c2ccccn2)O1,2.57%
4,COc1ccc(CCNc2oc(-c3cccc4ccccc34)nc2P(=O)(OC)OC)cc1OC,-3.52% [at 16 µM]
5,COC(=O)C1(C(=O)OC)C[C@H](c2ccccc2)N(Cc2ccccc2OC)[C@@H]1c1ccccc1,-15.9%
6,COc1ccc(S(=O)(=O)Nc2ccc3c(c2)CC(=O)N([C@H](C)CO)C[C@H](C)[C@H](CN(C)S(=O)(=O)c2cccs2)O3)cc1,-4.69%
7,CC(C)CNS(=O)(=O)c1ccc(CCC(=O)N2CCN(Cc3ccc4c(c3)OCO4)CC2)cc1,-1.06%
8,CN1C(=O)C2(c3ccccc31)N(C)CC(c1ccccc1)C21SC(=S)N(Cc2ccco2)C1=O (stereo not drawn),-11.9%
9,C[C@@]12C(=O)N(Cc3ccco3)CC(=O)N1[C@H]1c3ccccc3OC[C@@H]1[C@@H]2c1ccccc1,-10.9%
10,O=C(NCCCN1CCc2ccccc2C1)Nc1ccc(Cl)cc1,-12.5%
11,CCCCn1c(N)c(N(CC(C)C)C(=O)c2ccc(S(=O)(=O)N(CC)c3ccccc3)cc2)c(=O)[nH]c1=O,-1.92%
12,NC(=O)c1sc2nccc(Nc3ccccc3)c2c1N,-3.31%
13,CCc1nc2ccc(C(=O)NCCN3CCNC3=O)cn2c1N(CC)Cc1cccc(Br)c1,-7.03%
14,Cc1ccccc1OCC(=O)Nc1cccc(C(=O)O)c1,-10.9%
15,O=C(Nc1ccc(F)cc1)C1CCCN1S(=O)(=O)c1ccc(Br)cc1 (stereo not drawn),-8.12%
16,CC(=O)c1c(C)[nH]c(C(=O)OCC(=O)Nc2c(C)cccc2C)c1C,-2.58%
17,Cc1ccc(-c2nnc(N3CCN(C(=O)COc4ccccc4)CC3)c3ccccc23)cc1,-11.2%
18,O=C(Cc1ccc(S(=O)(=O)N2CCOCC2)s1)N1CCN(S(=O)(=O)c2ccc(Cl)cc2)CC1,-5.29%
19,Cc1cc(Cl)ccc1OCC(=O)NNC(=O)C1CSC2(C)CCC(=O)N12 (stereo not drawn),2.33%
20,CC(NC(=O)c1cc(S(=O)(=O)N(C)C)ccc1N1CCCC1)C1CC2CCC1C2 (stereo not drawn),2.17%
21,COCCCn1c(-c2ccc(S(=O)(=O)N3CCOCC3)cc2)csc1=Nc1ccccc1,-20.8%
22,O=C(CCc1ccc(S(=O)(=O)N2CCOCC2)cc1)Nc1nc(COc2ccccc2)cs1,-22.9%

row,SMILES,"activity change, negative = cytotoxicity"
1,O=C(CN1C(=O)c2ccccc2S1(=O)=O)N1CCc2ccccc21,-5.92%
2,Clc1ccc(-c2noc(CSc3nnc(-c4ccncc4)n3-c3ccccc3)n2)cc1,-16.1%
3,Cc1cccc(C)c1NC(=O)N1CCN(c2nc3ccccc3s2)CC1,-12.1%
4,COc1ccc(-c2nnn(CC(=O)N(Cc3cccs3)C(C)C(=O)NC3CCCC3)n2)cc1OC (stereo not drawn),-11.7%
5,O=C(NC1CCCCC1)C(c1cccs1)N(Cc1cccs1)C(=O)c1ccco1 (stereo not drawn),-7.51%
6,c1ccc2c(c1)OCC(CNc1ncnc3nc[nH]c13)O2 (stereo not drawn),-3.4%
7,C[C@H]1CN([C@@H](C)CO)C(=O)c2ccccc2-c2ccccc2CO[C@@H]1CN(C)C(=O)Nc1cccc(C(F)(F)F)c1,-19.8%
8,C[C@H]1CN([C@@H](C)CO)C(=O)c2c(c3ccccc3n2C)-c2ccccc2CO[C@H]1CN(C)C(=O)Cc1ccccc1,-12.5%
9,C[C@H]1CN([C@@H](C)CO)C(=O)c2c(c3ccccc3n2C)-c2ccccc2CO[C@H]1CN(C)C(=O)Nc1cccc(F)c1,-19.9%
10,C[C@H](C(=O)N(C)C[C@@H]1OCc2ccccc2-c2ccccc2C(=O)N([C@@H](C)CO)C[C@@H]1C)c1ccccc1,-1.93%
11,CO[C@H](C(=O)N(C)C[C@@H]1OCc2ccccc2-c2c(n(C)c3ccccc23)C(=O)N([C@H](C)CO)C[C@@H]1C)c1ccccc1,-3.18%
12,C[C@H](C(=O)N(C)C[C@@H]1OCc2ccccc2-c2ccccc2C(=O)N([C@@H](C)CO)C[C@H]1C)c1ccccc1,-8.58%
13,COc1ccc(CNC(=O)N(C)C[C@H]2OCc3ccccc3-c3ccccc3C(=O)N([C@H](C)CO)C[C@@H]2C)cc1,-3.63%
14,C[C@H](CO)N1C[C@H](C)[C@@H](CN(C)C(=O)[C@H](Cc2ccccc2)N(C)C)OCc2ccccc2-c2c(n(C)c3ccccc23)C1=O,-20.8%
15,CC1(C)C2CCC1(C)C(OCCNCCOC(=O)Nc1ccccc1)C2 (stereo not drawn),-25.1%
16,CCN1C(=O)[C@H]2[C@@H](c3ccc(C)cc3)N3C(=O)N(c4cccc(Br)c4)C(=O)[C@@]3(CC)[C@H]2C1=O,-6.07%
17,CCN1C(=O)[C@H]2[C@@H](c3ccc(C)cc3)N3C(=O)N(c4cccc(Br)c4)C(=O)[C@@]3(CC(C)C)[C@H]2C1=O,1.19% [at 16 µM]
18,C[C@H](CO)N1C[C@H](C)[C@H](CN(C)S(=O)(=O)c2cccs2)Oc2ccc(NC(=O)Cc3cn(C)c4ccccc34)cc2CC1=O,-4.75%
19,CCC(C)(C)NC(=O)C(NS(=O)(=O)c1cccs1)c1ccccc1 (stereo not drawn),4.01%
20,CC(C)OCCCNc1ncnc2c1[nH]c1ccccc12,-23.4%
21,CCOC(=O)/C=C1\Nc2ccccc2SC1=O,-1.22%
22,CCCCCn1c(C(C)NC(=O)CCC)nc2ccccc21 (stereo not drawn),1.39%
